Source: PubChem BioAssay AID602393 (Broad Institute, 2012)
About 7,000 (2%) of roughly 350,000 compounds were called active. Cut-off read from the data, not from the text of the source: active = activation above about 40%; inconclusive = no clear call, values can overlap the other calls; inactive = below that. Shown is part of a subset that was picked to be rich in actives.

Assay: Bmi1 luciferase reporter increase in mESCs, primary screen, esBAF inhibitor project, mouse ES cells, Bmi1 luciferase knock-in, single point (AID 602393);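 note: 0% = median of the plate's neutral control wells and 100% = double that signal; a rise in the Bmi1 reporter signal indicates esBAF inhibition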
Conditions: 24 h, at 12.5 µM, active compounds read high, 100% = twice the neutral-well signal
In the case of `C/C(=N\Nc1nncc2ccccc12)c1ccc(Cl)c([N+](=O)[O-])c1`, the reporter increase is reported as 50.9% (active).
With `C[C@@H]1CN([C@H](C)CO)C(=O)c2cc(C#CC3(O)CCCC3)cnc2O[C@H]1CN(C)C(=O)C1CCC1` the reporter increase was 2.77% (inactive).
With `N=c1c2c3c(sc2nc2n1CCCCC2)CCCC3` the reporter increase was 24.2% (inactive).
In the case of `O=C(c1ccncc1)N1C[C@H]2[C@@H](c3ccccc31)[C@H](CO)N2Cc1ccc(F)cc1`, the reporter increase is reported as -3.53% (inactive).
In the case of `C[C@H]1CN([C@@H](C)CO)C(=O)CCCn2cc(nn2)CO[C@H]1CN(C)C(=O)Nc1ccc(F)cc1`, the reporter increase is reported as -7.14% (inactive).
With `Cc1cccc(NC(=O)Cc2ccc(Br)cc2)n1` the reporter increase was 44.9% (active).
With `O=C(CNC(=O)c1cccs1)N/N=C/c1cccc(Br)c1` the reporter increase was -3.05% (inactive).
For `O=C1C=C(c2ccc(Cl)cc2)C(=O)N1Nc1ccccc1`, the reporter increase was -0.361% (inactive).
For `C/C(=C\C(=O)c1cccnc1)Nc1ccc(C)c(C)c1`, the reporter increase was 64.2% (active).
In the case of `COc1ccc(C2=NN(C(C)=O)C(c3ccccc3)C2)cc1` (stereo unspecified), the reporter increase is reported as 53.9% (active).
With `CCCNC(=O)N(C)C[C@H]1Oc2cc(C#C[C@@H](C)O)ccc2S(=O)(=O)N([C@H](C)CO)C[C@H]1C` the reporter increase was -0.613% (inactive).
For `CCn1nccc1C(=O)Nc1ccc(S(=O)(=O)NC23CC4CC(CC(C4)C2)C3)cc1`, the reporter increase was 14.5% (inactive).
For `O=C(NCCc1ccc(Cl)cc1)c1cccc(N2CCCC2=O)c1`, the reporter increase was 54.9% (active).
In the case of `CC(C)(C)n1nc2c(c1NC(=O)c1cc3ccccc3o1)CSC2`, the reporter increase is reported as -2.69% (inactive).
In the case of `COc1ccc(NC(=O)Nc2ccc3c(c2)[C@@H]2C[C@H](CC(=O)N[C@@H](C)c4ccccc4)O[C@@H](CO)[C@@H]2O3)cc1`, the reporter increase is reported as -1.34% (inactive).
With `Cc1ccc(CC2CC(=O)N(c3ccc4c(c3)OCCO4)C2=O)cc1` (stereo unspecified) the reporter increase was 11.3% (inactive).
In the case of `COc1ccc(C2CC(=O)NC(=O)C2)cc1`, the reporter increase is reported as -4.89% (inactive).
In the case of `CCc1nnc(NC(=O)c2cc(S(=O)(=O)N3CCCCC3)ccc2C)s1`, the reporter increase is reported as 8.45% (inactive).
For `COCC#Cc1cnc2c(c1)C(=O)N([C@@H](C)CO)C[C@@H](C)[C@H](CN(C)C(=O)Nc1ccccc1OC)O2`, the reporter increase was -2.03% (inactive).
For `CSc1ccccc1-c1nnc(-c2ccc(Cl)cc2)o1`, the reporter increase was 67.2% (active).
For `COc1ccc2c(CC(=O)Nc3nnc(C4CC4)s3)coc2c1`, the reporter increase was 4.79% (inactive).
With `CO[C@H]1CC[C@@H]2CCOc3c(C#N)cccc3C(=O)N(C)C[C@H](C)C(=O)N(C)C[C@H]1O2` the reporter increase was 4.38% (inactive).
With `Cc1ccc(-c2noc(C3CCCN(C(=O)c4cccc(Cl)c4)C3)n2)o1` (stereo unspecified) the reporter increase was 46.6% (active).
With `O=C(CN1CCN(c2ccccc2F)CC1)c1ccc2c(c1)OCO2` the reporter increase was 14.1% (inactive).
With `O=C(CN1CCN(c2ccc(Cl)cc2)CC1)c1ccccc1` the reporter increase was -0.082% (inactive).
For `C[C@@H]1CCCCO[C@H](CN(C)S(C)(=O)=O)[C@@H](C)CN([C@@H](C)CO)C(=O)c2cc(NC(=O)CCC(F)(F)F)ccc2O1`, the reporter increase was -0.325% (inactive).
In the case of `COC(=O)c1cc(OC)c(OC)cc1NC(=O)CSc1ccc(C)cc1`, the reporter increase is reported as -15.9% (inactive).
With `COc1ccc(S(=O)(=O)N(C)C[C@@H]2OCCCC[C@@H](C)Oc3ccc(N(C)C)cc3C(=O)N([C@@H](C)CO)C[C@@H]2C)cc1` the reporter increase was -1.73% (inactive).
For `CSc1ccccc1NC(=O)c1cc(Cl)sc1Cl`, the reporter increase was -9.78% (inactive).
With `COCC#Cc1ccc2c(c1)O[C@H](CN(C)C(=O)C1CCOCC1)[C@@H](C)CN([C@@H](C)CO)S2(=O)=O` the reporter increase was 5.12% (inactive).
With `CC(C)(C)C1CCc2c(sc3nc(SCC(N)=O)nc(N)c23)C1` (stereo unspecified) the reporter increase was -0.656% (inactive).
With `Cc1noc(C)c1S(=O)(=O)N(C)C[C@H]1OCCCC[C@H](C)Oc2ccc(NS(=O)(=O)c3ccccc3)cc2C(=O)N([C@H](C)CO)C[C@@H]1C` the reporter increase was -1.33% (inactive).
For `O=C(Nc1ccccc1)N1CCC(C(=O)N2CCN(Cc3ccccc3)CC2)CC1`, the reporter increase was 12% (inactive).
In the case of `O=C(C[C@H]1C=C[C@H](NS(=O)(=O)c2ccc(F)cc2)[C@H](CO)O1)NCc1ccncn1`, the reporter increase is reported as 0.952% (inactive).
In the case of `Cc1ccc(-c2csc(NC(=O)c3cccs3)n2)cc1`, the reporter increase is reported as 53.5% (active).
For `COc1cccc(-c2cnc3c(NC(C)=O)cc(-c4cccc(NC(C)=O)c4)cn23)c1`, the reporter increase was 6.31% (inactive).
With `COCCCNc1ccn2nc(-c3ccc(CC(C)C)cc3)cc2n1` the reporter increase was 24.7% (inactive).
With `CCCNC(=O)N1[C@H](CNC(=O)c2cccc(F)c2)[C@H](c2ccccc2)[C@@H]1CO` the reporter increase was 3.53% (inactive).
With `Cc1cccc(C(=O)Nc2ccc(C(=O)N/N=C/c3cccc(C)n3)cc2)c1` the reporter increase was 14.2% (inactive).
For `CC(=O)NC(c1cccc(F)c1)c1nc(-c2cccc(F)c2)cs1` (stereo unspecified), the reporter increase was 1.42% (inactive).
For `Cc1cc2c(=O)n(C)c(SCC(=O)c3cc4ccccc4o3)nc2s1`, the reporter increase was -5.28% (inactive).
In the case of `O=C(O)C[C@@H]1C[C@@H]2c3cc(NC(=O)Nc4ccccc4)ccc3O[C@@H]2[C@H](CO)O1`, the reporter increase is reported as 2.21% (inactive).
For `CCCNC(=O)C[C@H]1CC[C@H]2[C@H](COc3ccc(NC(=O)CC)cc3C(=O)N2C)O1`, the reporter increase was 2.93% (inactive).
For `C[C@H](CO)N1C[C@H](C)[C@@H](CN(C)C(=O)Nc2ccc3c(c2)OCO3)OCCCC[C@H](C)Oc2ccc(NC(=O)Nc3ccc(F)cc3)cc2C1=O`, the reporter increase was 4.31% (inactive).
For `CCC1([N+](=O)[O-])COC(c2ccc(C(C)C)cc2)OC1` (stereo unspecified), the reporter increase was 98.9% (active).
With `O=C(C[C@H]1C=C[C@H](NC(=O)C2CCC2)[C@H](CO)O1)NCCCN1CCOCC1` the reporter increase was 1% (inactive).
For `O=C(COC(=O)c1cccc(Cl)c1Cl)NC1CCCCCC1`, the reporter increase was -2.51% (inactive).
For `CCNC(=O)C[C@@H]1CC[C@@H]2[C@@H](COc3ccc(NC(=O)c4cccc(C(F)(F)F)c4)cc3C(=O)N2C)O1`, the reporter increase was 3.63% (inactive).
With `O=C(NC1CCCCC1)[C@@H]1[C@@H](CO)[C@@H]2Cn3c(cccc3=O)[C@@H]2N1C(=O)CC1CC1` the reporter increase was 0.341% (inactive).
With `C[C@@H](O)C#Cc1cnc2c(c1)C(=O)N([C@@H](C)CO)C[C@H](C)[C@@H](CN(C)CC1CCCCC1)O2` the reporter increase was -1.99% (inactive).
In the case of `C[C@H]1CCCCO[C@H](CN(C)C(=O)Nc2ccccc2)[C@@H](C)CN([C@@H](C)CO)C(=O)c2cc(NC(=O)CCC(F)(F)F)ccc2O1`, the reporter increase is reported as -7.05% (inactive).
